High-throughput results from PubChem.
PKA-R1A act: activators of PKA-R1A holoenzyme, primary screen, biochemical, fluorescence polarization, Cy5-IP20, bovine R1A, mouse PKAc | cAMP-dependent protein kinase type I-alpha regulatory subunit (Bos taurus) + … | PKA-R1A dissociation; scaled: DMSO 0%, 113 µM cGMP 100% | activation, % at 11.4 µM | 340,000 tested, 0.083% active | AID 504707, 2011;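 active = percent activation above the mean of all tested compounds plus 3 SD, cut at about 19% in these data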;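 note: higher means more PKAc released from R1A so a rise in polarization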
PKA-R2B activ: activators of PKA-R2B holoenzyme, primary screen, biochemical, fluorescence polarization, Cy5-IP20, human | cAMP-dependent protein kinase catalytic subunit beta (Homo sapiens) + cAMP-dependent … | PKA-R2B holoenzyme dissociation; R2B truncated from residue 108, S112A mutant; 0% DMSO only, 100% 113 µM cGMP | 340,000 tested, 0.079% active | activation, % at 11.4 µM;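 active = activation above a cutoff set at the mean over all compounds plus 3 SD, cut at about 18% in these data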;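 note: higher means more holoenzyme dissociation and a rise in polarization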
Target sequence (P31323 whole entry, looked up, other chains not shown, the tested form may be a part): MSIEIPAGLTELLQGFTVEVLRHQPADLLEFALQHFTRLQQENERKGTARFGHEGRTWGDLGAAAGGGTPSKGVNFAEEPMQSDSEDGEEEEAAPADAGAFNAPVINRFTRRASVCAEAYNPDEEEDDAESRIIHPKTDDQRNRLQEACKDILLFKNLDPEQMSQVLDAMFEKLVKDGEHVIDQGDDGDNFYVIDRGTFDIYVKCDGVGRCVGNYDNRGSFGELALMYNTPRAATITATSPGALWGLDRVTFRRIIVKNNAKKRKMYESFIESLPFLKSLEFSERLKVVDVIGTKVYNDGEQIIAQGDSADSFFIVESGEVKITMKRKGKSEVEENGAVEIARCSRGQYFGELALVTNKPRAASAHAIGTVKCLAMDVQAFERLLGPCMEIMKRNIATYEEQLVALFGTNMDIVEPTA
Neddyl block: inhibitors of cullin neddylation, primary screen, biochemical, TR-FRET, uHTS, NAE and Ubc12. 360,000 tested, 0.58% active. inhibition, % at 25 µM; in the data active = inhibition above about 36%
Rpn11 inh: Rpn11 (PSMD14) deubiquitinase inhibitors, primary screen, biochemical, fluorescence polarization, uHTS. AID 588493, 2011. 360,000 tested, 0.59% active. 26S proteasome non-ATPase regulatory subunit 14 (Homo sapiens), O00487. human 26S proteasome, Ub4-pepOG fluorescence polarization; 20S core pre-blocked with epoxomicin. calls only at 20 µM;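 active = inhibition at 20 µM, scaled to each plate's controls, above about 33%, limit read from the data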
Rpn11 inh conf: Rpn11 (PSMD14) deubiquitinase inhibitors, confirmation, biochemical, fluorescence polarization, single concentration; shares compounds with Rpn11 inh; purified human 26S proteasome, Ub4-pepOG fluorescence polarization; proteasome pretreated with epoxomicin; inhibition, % at 20 µM; 1,900 tested, 29% active; AID 602318, 2012
MMP-2 inh: MMP-2 enzyme inhibition, confirmation, counter-screen for RPN11 inhibitor project, biochemical, fluorescence, single concentration. shares compounds with Rpn11 inh. recombinant MMP-2, FRET peptide cleavage fluorescence. inhibition, % at 20 µM. 1,900 tested, 4% active. AID 602330, 2012;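 note: human MMP-2 activated beforehand with APMA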
Thrombin FP: bovine thrombin protease inhibition, confirmation, counter-screen for Rpn11 inhibitor project, biochemical, fluorescence polarization, single concentration. shares compounds with Rpn11 inh. bovine thrombin cleavage of Ub4-pepOG. inhibition, % at 20 µM. 1,900 tested, 13% active. AID 602333, 2012;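 active = mean inhibition at least 40% at 20 µM, or signal 3 deviations below plate average, so some actives read negative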;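 note: plate controls were thrombin with DMSO for no effect and buffer wells lacking thrombin for full effect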
* marks the source's active call; other numbers are inactive results; i = inactive; · = no result given; + = active, no number. Only some compounds are listed: those with a hit (about 1.3% of all), similar ones and a draw of the others. Cut-off read from the data, not from the text of the source, unless noted: active = inhibition above about 40%; inactive = the rest.

SMILES	PKA-R1A act	PKA-R2B activ	Neddyl block	Rpn11 inh	Rpn11 inh conf	MMP-2 inh	Thrombin FP
CSc1nc(N)nc(SCC(=O)CC(=O)OC(C)C)c1C#N	-8	-3	19	+	-3	-22	-17
O=c1nc(/C=C/c2cccn2-c2ccc([N+](=O)[O-])cc2)cc(C(F)(F)F)[nH]1	-1	-2	-13	+	29	18	15
COc1cccc(-n2c(SCC(N)=O)nc3ccccc3c2=O)c1	5	5	0	+	56*	-4	19
O=C(CCCSc1nc(-c2ccco2)cc(C(F)(F)F)n1)NCc1cccs1	-5	3	-21	+	11	-6	6
CCN(CC)c1ccc(/C=C(\C#N)C(N)=O)cc1	-21	-5	-43	+	29	-78	25
CC(=O)c1sc(N/N=C2\CC3CCC2(C)C3(C)C)nc1C (stereo not drawn)	-8	-14	15	i	·	·	·
CCOC(=O)c1c(NC(=O)C2=C(C)NC(=S)NC2c2ccc(F)cc2F)sc(C)c1C (stereo not drawn)	-12	-6	34	+	-14	11	-20
CCCCCCCCCC[N+](C)(C)CC/C=C1/c2ccccc2Sc2ccc(Cl)cc21	-7	6	11	+	38	-2	1
CC1(C)Cc2c(sc(NC(=O)C(=O)N3CCOCC3)c2C(N)=O)CO1	-5	-6	-19	i	·	·	·
CSCCC(NC(=O)c1ccco1)C(=O)Nc1ccc(C)c(S(=O)(=O)N2CCOCC2)c1 (stereo not drawn)	-8	5	-1	i	·	·	·
COc1ccccc1-c1nnc(-c2ccc(C)cc2)o1	-4	-10	17	i	·	·	·
COc1cc(NC(=O)COc2cc3oc(=O)cc(C)c3cc2Cl)cc(OC)c1OC	-7	2	3	i	·	·	·
Cc1ccc(CSCC(=O)N/N=C/c2ccc(OCC(=O)Nc3ccc(C)cc3)cc2)cc1	-9	-6	-3	+	80*	19	12
COc1ccc(S(=O)(=O)N(Cc2ccccc2)c2ccccc2C(=O)Nc2ccccc2C(=O)NCc2ccco2)cc1	2	4	19	i	·	·	·
CC1(C)CC(=O)c2cc(OCC(=O)N3CCCCCC3)ccc2O1	-10	-3	·	i	·	·	·
CCc1cc2c(SCc3nc4sc(C(C)=O)c(C)c4c(=O)[nH]3)ncnc2s1	1	-3	-56	+	77*	55*	46*
Cc1ccc2nc(NCCCO)[nH]c2c1	11	-6	2	+	-11	-35	-19
O=C(/C=C/c1ccc(Br)cc1)NC(=S)Nc1ccc(S(=O)(=O)Nc2nccs2)cc1	5	8	5	+	22	18	0
COc1cccc(/C=N/NC(=O)C(=O)N/N=C/c2cccc(OC)c2O)c1O	·	·	-14	i	·	·	·
O=C(O)CCc1ccc(-c2ccccc2)n1CC1CCCO1 (stereo not drawn)	-7	8	52*	+	12	-26	6
COc1ccc(C(=O)N/C(=C\c2cn(S(=O)(=O)N(C)C)c3ccccc23)C(=O)NCCN2CCOCC2)cc1	6	2	-4	i	·	·	·
COc1ccc(C(C(=O)NC2CCCC2)N(Cc2cccnc2)C(=O)Cc2cccs2)c(OC)c1 (stereo not drawn)	4	-4	-11	i	·	·	·
C=CCc1c(C)nc(-c2ccccc2)nc1Nc1ccccc1O	2	-6	8	+	29	6	9
Cc1nnn(-c2nonc2N)c1C(=O)NNC(=O)c1ccc(Cl)c(Cl)c1	-16	-6	-1	+	0	0	4
CCN1C(=O)/C(=C/C=C2/CCCN2C)OC1=S	-7	-3	-13	+	43*	6	54*
SMILES	PKA-R1A act	PKA-R2B activ	Neddyl block	Rpn11 inh	Rpn11 inh conf	MMP-2 inh	Thrombin FP
O/N=C/c1ccccc1Oc1ccc(Cl)cc1	0	-4	-1	i	·	·	·
CN1C(=O)/C(=C\C=C2/CCCN2C)N(C)C1=S	-2	-20	-44	+	74*	-94	60*
COc1cc(/C=C2\SC(=S)N(CC(=O)Nc3ccccn3)C2=O)cc(OC)c1OC	-7	-3	-19	+	38	-5	25
O=C1CC2c3ccccc3C1C1C(=O)N(Cc3ccccc3)C(=O)C21 (stereo not drawn)	-1	-9	1	i	·	·	·
O=C(Nc1nc2ccccc2s1)C1CCCN1S(=O)(=O)c1ccc(Cl)cc1 (stereo not drawn)	9	-1	-11	i	·	·	·
Cc1cccc(Nc2nn3c(=O)c4ccccc4nc3s2)c1	-5	3	-384	+	46*	37	-19
CCC(C)NC(=O)c1c(N)n(/N=C/c2cccnc2)c2nc3ccccc3nc12 (stereo not drawn)	-3	7	·	i	·	·	·
CN1/C(=C\C(=O)C[n+]2ccc3ccccc3c2)C(C)(C)c2ccccc21	·	·	-21	i	·	·	·
CC(/C=C/c1ccc(N(C)C)cc1)=N/N=C1/NC(=O)CC(C(=O)Nc2ccc(Cl)cc2)S1 (stereo not drawn)	1	-5	33	+	89*	23	87*
CCOC(=O)c1nn(-c2ccc(OCC)cc2)c2nc(CC(C)C)c(C#N)c(=O)n12	-1	5	·	i	·	·	·
O=C(CCl)NCCN1C(=O)S/C(=C\c2cccnc2)C1=O	-20	5	-39	+	53*	23	-11
O=C1N/C(=N/Nc2ccccc2)S/C1=C\c1ccccc1	-8	1	-13	+	28	37	15
CCOc1ccccc1NC(=O)CSc1nc(N)c(C#N)cc1C#N	0	-6	i	i	·	·	·
O=S(=O)(c1ccc2c(c1)C(=NO)c1cc(S(=O)(=O)N3CCCCC3)ccc1-2)N1CCCCC1	-3	9	·	i	·	·	·
COc1ccc(OC)c(N=C(C)C2=C(O)COC2=O)c1	-9	-9	-6	+	-13	-56	-9
